Where “and” joins values, the source holds several entries; their conditions need not be identical. Identical values can stand only once. Unmarked numbers belong to inactive results. Records with an inconclusive call do not appear. Entries that show only a call come without a potency. Calls of active or inactive are those of the source. Unless noted, calls come from the whole dose curve; as a rule, active = well fitted curve in the direction sought with a large enough effect; inconclusive = small, poorly fitted or top-dose-only effect, or another doubt; inactive = no such curve, though single readings can be large; an effect the other way counts as inactive or inconclusive.
How the values were obtained:
[1] = qHTS for compounds that reverse cellular toxicity of Amyloid beta (A-beta) peptide in yeast: LOPAC Validation Assay (AID 720559)
In short: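 Yeast cells expressing toxic A-beta were combined with pinned compounds in growth medium and incubated 48 hr at 30 C. Growth was read as absorbance at 600 nm and normalized to DMSO and to an equimolar FeCl3/clioquinol positive control.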

[2] = qHTS for Activators of Parkin Expression: LOPAC Validation Assay (NLuc Reporter) (AID 720572; note: potency is the fitted concentration of half-maximal effect)
In short: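 Parkin promoter-driven FLuc/NLuc neuronal reporter cells; 24 h plating, 7-pt dose response, 24 h at 37 C/5% CO2; FLuc then NanoLuc reagent, 10 min each, luminescence; DMSO/positive control normalized.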

[3] = qHTS for Activators of Parkin Expression: LOPAC Validation Assay (FLuc Reporter) (AID 720573)
In short: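 Neuronal cell line stably carrying FLuc/NLuc coincidence reporter under Parkin promoter; cells plated 24 h, then compounds added in 7-point dose response for 24 h at 37 C. FLuc luminescence read; normalized to DMSO and positive control (100%).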

[4] = target: T1, Hexokinase-4 (Homo sapiens) + Glucokinase regulatory protein (Homo sapiens) (UniProt P35557+Q14397); assay: qHTS assay for inhibitors of recombinant human GCK-GKRP interaction: Diaphorase-coupled assay (AID 743205)
In short: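 GST-GCK (10 nM) with FLAG-GKRP (10 nM), 5 mM glucose and 0.4 mM ATP in pH 7.6 Hepes; compounds preincubated 20 min with substrate. G6PDH/diaphorase coupling converts resazurin to resorufin, read kinetically (ex 525/em 590 nm) for 30 min.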

[5] = target: T1, Hexokinase-4 (Homo sapiens) + Glucokinase regulatory protein (Homo sapiens); assay: qHTS assay for inhibitors of recombinant human GCK-GKRP interaction: ADP-Glo assay (AID 743206)
In short: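 GST-GCK and FLAG-GKRP (15 nM each in the dispensed mix, with 2 uM S6P) react with 0.4 mM ATP and 5 mM glucose (final) in Hepes pH 7.6 for 60 min at room temperature. ADP is measured by ADP-Glo luminescence.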

[6] = target: T1, Hexokinase-4 (Homo sapiens) + Glucokinase regulatory protein (Homo sapiens); assay: qHTS assay for inhibitors of recombinant human GCK-GKRP interaction: HTRF assay (AID 743207)
In short: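 GST-GCK and FLAG-GKRP (5 nM each) were combined with 2 uM S6P in pH 7.1 Hepes/MgCl2/KCl/DTT buffer, then compound and anti-FLAG XL665/anti-GST K antibodies were added. After 60 min at room temperature, HTRF 665/615 nm emission was read.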

[7] = qHTS Assay for Identifying Gametocytocidal Compounds (AID 743244);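 note: actives lower the fluorescent signal which means gametocytes are killed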; details: P. falciparum 3D7 stage III-V gametocytes, alamarBlue, 72 h; max response: stronger effect = lower value
In short: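 Stage III–V gametocytes of P. falciparum 3D7 were seeded at 20,000 cells/well onto pre-dispensed compounds. After 72 h, 37 °C, 5% CO2, alamarBlue was added for another 24 h.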

[8] = qHTS assay for measurement of the activity of small molecule inhibitors on Zika virus induced Caspase-3 activity in human iPSC derived neural progenitor cells (hNPCs) (AID 1224857); note: nearly all actives have a fitted effect of over 65% in size
In short: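 Values are percent inhibition of virus-induced caspase-3/7 signal, scaled between uninfected cells and ZIKV-infected cells. Infection used 2 FFU/cell for 6 h after 1 h compound exposure.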

[9] = qHTS assay for small molecule agonists of the antioxidant response element (ARE) signaling pathway measured by Nrf2-dependant transcriptional activity (AID 720636; active = well fitted curve in the direction sought with a large enough effect in the repeat runs; an effect the other way counts as inactive or inconclusive)
In short: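 ARE-luc HepG2 cells carrying an Nrf2-responsive luciferase reporter were plated in medium with 1% dialyzed FBS, left 6 hr at 37 C to attach, then exposed to compound for 16 hr. Luciferase luminescence was read after ONE-Glo addition.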

[10] = qHTS assay for small molecule antagonists of the retinoid-related orphan receptor gamma (ROR-gamma) signaling pathway - cell viability counter screen (AID 720652; active = well fitted curve in the direction sought with a large enough effect in the repeat runs; an effect the other way counts as inactive or inconclusive;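 note: CHO reporter cells with doxycycline-induced ROR-gamma expression; series mostly up to about 92 µM; compound exposure lasted 16 hr before ATP read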)
In short: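 CHO cells carrying TET-inducible ROR and RORE-luciferase reporter, plated 5 hr, then dosed with compound plus doxycycline. After 16 hr at 37 C, viability read as intracellular ATP by CellTiter-Glo luminescence.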

[11] = qHTS assay for small molecule agonists of the antioxidant response element (ARE) signaling pathway measured by Nrf2-dependant transcriptional activity - cell viability counter screen (AID 720653; active = well fitted curve in the direction sought with a large enough effect in the repeat runs; an effect the other way counts as inactive or inconclusive; note: potency is the fitted concentration of half-maximal effect); details: ARE-bla HepG2 viability, CellTiter-Glo ATP luminescence, 16 h; max response: stronger effect = lower value
In short: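 Cytotoxicity counter screen: intracellular ATP quantified by CellTiter-Glo luminescence in the same ARE-bla HepG2 plates, after 16 h compound exposure and a 2 h beta-lactamase substrate step.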

[12] = qHTS assay for cell viability of HEK293 cells (AID 743288); details: ATP luminescence (CellTiter-Glo), 18 h; max response: stronger effect = lower value; note: nearly all actives have a fitted effect of over 50% in size; note: potency is the fitted concentration of half-maximal effect
In short: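 Parental HEK293 cells were seeded at 2,000 cells/well, rested at least 5 h at 37 C, then exposed to compounds in DMSO for 18 h at 37 C. Viability was read as ATP-dependent luciferase luminescence after 30 min at room temperature.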

[13] = qHTS assay for cell viability of the p53RE-bla HCT-116 cell line (AID 743292); note: nearly all actives have a fitted effect of over 55% in size
In short: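 CellSensor p53RE-bla HCT-116 cells, 4,000/well, preincubated 5 h at 37 C, then exposed to compounds in DMSO for 16 h at 37 C. Viability read as CellTiter-Glo luminescence (intracellular ATP) after 30 min at room temperature.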

T1 sequence (P35557 whole entry, looked up): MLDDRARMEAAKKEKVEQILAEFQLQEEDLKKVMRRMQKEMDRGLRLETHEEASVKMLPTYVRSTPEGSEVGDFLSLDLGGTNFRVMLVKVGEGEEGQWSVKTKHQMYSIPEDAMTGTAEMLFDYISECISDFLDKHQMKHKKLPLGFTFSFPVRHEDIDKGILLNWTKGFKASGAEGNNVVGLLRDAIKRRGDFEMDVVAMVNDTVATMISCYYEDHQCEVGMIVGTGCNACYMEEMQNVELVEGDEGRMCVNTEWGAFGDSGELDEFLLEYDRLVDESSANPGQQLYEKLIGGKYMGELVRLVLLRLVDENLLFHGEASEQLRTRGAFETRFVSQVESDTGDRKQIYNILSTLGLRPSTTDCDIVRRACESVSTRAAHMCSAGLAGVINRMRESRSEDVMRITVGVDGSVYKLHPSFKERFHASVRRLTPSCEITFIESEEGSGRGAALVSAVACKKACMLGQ
T1 sequence (Q14397 whole entry, looked up): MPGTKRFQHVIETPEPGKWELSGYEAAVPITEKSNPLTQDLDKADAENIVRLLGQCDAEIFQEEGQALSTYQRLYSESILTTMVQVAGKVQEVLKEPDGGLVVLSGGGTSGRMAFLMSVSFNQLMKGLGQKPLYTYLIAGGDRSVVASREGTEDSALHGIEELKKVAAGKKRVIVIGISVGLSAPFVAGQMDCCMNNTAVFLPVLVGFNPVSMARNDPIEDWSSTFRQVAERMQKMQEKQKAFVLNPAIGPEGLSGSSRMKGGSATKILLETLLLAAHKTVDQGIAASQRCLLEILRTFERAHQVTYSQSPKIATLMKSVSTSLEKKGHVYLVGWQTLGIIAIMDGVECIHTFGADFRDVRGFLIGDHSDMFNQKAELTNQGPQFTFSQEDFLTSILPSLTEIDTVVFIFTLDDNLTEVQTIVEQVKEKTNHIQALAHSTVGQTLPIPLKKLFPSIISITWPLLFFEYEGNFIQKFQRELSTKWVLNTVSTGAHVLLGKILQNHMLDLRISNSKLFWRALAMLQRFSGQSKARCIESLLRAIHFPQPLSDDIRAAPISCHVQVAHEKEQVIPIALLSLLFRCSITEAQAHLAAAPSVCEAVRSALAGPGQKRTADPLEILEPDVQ

Row | SMILES | outcome [1] | Potency [2] | outcome [3] | outcome [4] | outcome [5] | Potency [6] | max response [7] | outcome [8] | outcome [9] | outcome [10] | max response [11] | max response [12] | outcome [13] | Potency [11] | Potency [12]
1 | COCCOC(=O)C1=C(C)NC(C)=C(C(=O)OC(C)C)C1c1cccc([N+](=O)[O-])c1 (stereo not drawn) | inactive | 2.06 µM (active) | inactive | inactive | inactive | inactive | 18.6% and 13.2% | inactive |  |  |  |  |  |  | 
2 | CC(C)(C)NCC(O)c1cc(O)cc(O)c1 (stereo not drawn) | inactive | inactive | inactive | inactive | inactive | inactive | -9.6% and 12.9% | inactive |  |  |  |  |  |  | 
3 | CC(C)NNC(=O)c1ccncc1 | inactive | inactive | inactive | inactive | inactive | inactive | -4.04% and 10% | inactive |  |  |  |  |  |  | 
4 | C[N+](C)(C)CCOC(=O)CCC(=O)OCC[N+](C)(C)C | inactive | inactive | inactive | inactive | inactive | inactive | 0.123% and 29.2% | inactive |  |  |  |  |  |  | 
5 | CNCCCN1c2ccccc2CCc2ccccc21 | inactive | inactive | inactive |  |  |  |  | inactive |  |  |  |  |  |  | 
6 | NC(=O)N1c2ccccc2C=Cc2ccccc21 | inactive | inactive | inactive | inactive | inactive | inactive | -9.6% and 15.5% | inactive | inactive | inactive | -1.67% and -8.32% | -11.6% and -13.8% | inactive |  | 
7 | O=C(O)CCCCCCCC(=O)O | inactive | inactive | inactive | inactive | inactive | inactive | 9% and 10.5% | inactive | inactive |  | -8.37% | -0.211% | inactive |  | 
8 | CCC(=O)c1ccc2c(c1)N(CCCN(C)C)c1ccccc1S2 | inactive | inactive | inactive | inactive | inactive | inactive |  | inactive |  |  |  |  |  |  | 
9 | O=c1[nH]c(=O)n([C@H]2C[C@H](O)[C@@H](CO)O2)cc1Br | inactive | inactive | inactive | inactive | inactive | inactive | 2.92% and 14.4% | inactive | inactive | inactive | -13.7% | -7.4% | inactive |  | 
10 | CCCCNC(=O)NS(=O)(=O)c1ccc(C)cc1 | inactive | inactive | inactive | inactive | inactive | inactive | 0.702% and 32.7% | inactive | inactive | inactive | 6.42% and -5.96% | 2.43% and -13.2% | inactive |  | 
11 | C[C@]12CCC(=O)C=C1CC[C@@H]1[C@@H]2CC[C@@]2(C)[C@H]1CC[C@]2(O)C(=O)CO | inactive | inactive | inactive | inactive | inactive | inactive | -4.53% and -8.22% | inactive |  |  |  |  |  |  | 
12 | CC(=O)OCC1=C(C(=O)O)N2C(=O)[C@@H](NC(=O)Cc3cccs3)[C@H]2SC1 | inactive | inactive | inactive | inactive | inactive | inactive | 2.41% and 26.5% | inactive |  |  |  |  |  |  | 
13 | Cc1nnc(SCC2=C(C(=O)O)N3C(=O)[C@@H](NC(=O)Cn4cnnn4)[C@H]3SC2)s1 | inactive | inactive | inactive | inactive | inactive | inactive | 5.06% and 32.1% | inactive |  |  |  |  |  |  | 
14 | COc1cc(Cc2cnc(N)nc2N)cc(OC)c1OC | inactive | inactive | inactive |  |  |  | 1.83% and 3.42% | inactive | inactive | inactive | 0.934% | -2.08% | inactive |  | 
15 | Nc1nc(N)c2nc(-c3ccccc3)c(N)nc2n1 | inactive | inactive | inactive | inactive | inactive | inactive | -2.09% and -8.78% | inactive | inactive | inactive |  |  | inactive | 25.1 µM (active) | 31.6 µM (active)
16 | CCCCCN(CCCCC)C(=O)C(CCC(=O)O)NC(=O)c1ccc(Cl)c(Cl)c1 (stereo not drawn) | inactive | inactive | inactive | inactive | inactive | inactive | 10.8% and 16.9% | inactive |  |  |  |  |  |  | 
17 | C[C@@H](O)[C@H]1C(=O)N2C(C(=O)O)=C(SCCN=CN)C[C@H]12 | inactive | inactive | inactive | inactive | inactive | inactive | 3.85% and 8.18% | inactive |  |  |  |  |  |  | 
18 | CC(=O)Oc1cc(C(C)C)c(OCCN(C)C)cc1C | inactive | inactive | inactive | inactive | inactive | inactive | 14.5% and 12.4% | inactive |  |  |  |  |  |  | 
19 | CCCN1C[C@H](CSC)C[C@@H]2c3cccc4[nH]cc(c34)C[C@H]21 | inactive | inactive | inactive | inactive | inactive | inactive | 27.1% | inactive |  |  |  |  |  |  | 

From PubChem BioAssay (NCATS)
